Results as given in ChEMBL document CHEMBL4513216, “Probing the Open Global Health Chemical Diversity Library for Multistage-Active Starting Points for Next-Generation Antimalarials” (ACS Infect Dis, 2020).
Hit rate of the full screen: of about 65,000 compounds, about 2,100 (3.2%) showed an effect of 50% or more. The median lay at about -52%. This is one part of a sample in which strong results are shown more often than they occur.

Each compound was assayed on Plasmodium falciparum (assay: Screen against P. falciparum Asexual Blood Stage (ABS), at 5uM). Conditions: tested at 5 uM.
Assay type: functional, Dd2
In the case of COc1ccc(F)c(CN2CCCC3(CCN(C4CCOCC4)C3)C2)c1 (stereo unspecified), the INHIBITION is reported as 3.41%. Cc1cnn(C2CCCN(C(=O)c3ccccc3-n3cnnn3)C2)c1 (stereo unspecified) gave an INHIBITION of -52.2%. For Cc1cnc(C(=O)N2CCC3(CC2)CN(c2ccccn2)CCO3)cn1, the INHIBITION was -79.7%. For CNC(=O)c1cn2cc(-c3cccc(Cl)c3)n(CC3CC3)c(=O)c2n1, the INHIBITION was 19.5%. Compound Nc1nnnn1NCc1cccc(Cl)c1Cl has an INHIBITION of -65.4%. In the case of Cc1ccc(-c2nnc(CN3CC(n4cc(C)cn4)C3)o2)cc1, the INHIBITION is reported as -29.5%. Compound Cn1ccnc1CN1CCN(CC2CC2)[C@@H]2CS(=O)(=O)C[C@@H]21 has an INHIBITION of -222%. Work on CCc1[nH]c2c(CNC(=O)C3CCCN(C)C3)cc(C)cc2c1C (stereo unspecified) yielded an INHIBITION of 0.72%. C[C@@H]1CN(C2(C(=O)N3CCOCC3)Cc3ccccc3C2)C[C@H](C)O1 gave an INHIBITION of -22.3%. In the case of O=c1[nH]c2nc(N3CCSCC3)ncc2c(=O)n1-c1ccc(F)cc1, the INHIBITION is reported as -26.3%. Cc1cc(C(=O)N2CCO[C@H]3[C@H](Oc4ccccn4)CC[C@@H]32)c(C)[nH]1 gave an INHIBITION of 51.5%. COc1ccccc1Oc1ncccc1CNC(=O)C1(C)CCCNC1 (stereo unspecified) was tested, and the INHIBITION was -45.9%. CCn1c(=O)nc(N)c2c(-c3ccc(OC)cc3)csc21 showed an INHIBITION of -67.6%. With NCC(=O)N1CCC(c2cccc(Oc3ccccc3)n2)CC1 the INHIBITION was -20.5%. Nc1nccnc1CC1CCCN(Cc2ccnc3ccccc23)C1 (stereo unspecified) was tested, and the INHIBITION was -53.7%. Compound CN(CCc1ccncc1)Cc1c(C2CCCC2)[nH]c2ncccc12 has an INHIBITION of -56.1%. CC1CCCN(CCNC(=O)c2ccn(-c3ccc(F)cc3)n2)C1 (stereo unspecified) gave an INHIBITION of 50.2%. CC(C)(C)OC(=O)NCCc1csc(N2CCCC2)n1 showed an INHIBITION of -50.6%. Cc1nc(C(=O)NC2CCN(CCOc3ccc(Br)cc3)CC2)cs1 showed an INHIBITION of 50%. Compound Cc1cc(CN2CCCC2Cn2cncn2)no1 (stereo unspecified) has an INHIBITION of -174%. For CSC(C)(C)CNC(=O)NC1CCN(CC2CC2)C1 (stereo unspecified), the INHIBITION was -35.8%. For Cc1occc1C(=O)N1CC[C@H]2C[C@@H](c3nnc(C4CC4)o3)O[C@@H]2C1, the INHIBITION was -11.7%. Work on CN1C(=O)CC(c2ccccc2)C12CCN(CC1CCOCC1)CC2 (stereo unspecified) yielded an INHIBITION of 36.1%. O=C1CCC2(CCCN(C(=O)c3cnccn3)CC2)N1 (stereo unspecified) showed an INHIBITION of 51.9%. Compound CC(C)Oc1ncnc2c1CCN(Cc1ccco1)CC2 has an INHIBITION of 61.2%. In the case of Cc1cc(NC(=O)NCC(O)c2ccc(F)cc2)n(C)n1 (stereo unspecified), the INHIBITION is reported as 18.3%. COCC(=O)N1CCC(c2nc3ccc(-c4ccncc4)cn3n2)CC1 was tested, and the INHIBITION was -48.7%. Oc1cc(C2CCCCN2CC2CC2)nc(-c2ccncc2)n1 (stereo unspecified) was tested, and the INHIBITION was -48.7%. With CCCn1ccnc1CN1CCc2[nH]cnc2C1Cc1ccccc1 (stereo unspecified) the INHIBITION was 66.5%. Compound Cc1noc(C)c1C(=O)NCC1CCCCN1Cc1ccccc1 (stereo unspecified) has an INHIBITION of -3.72%. O=C(C1CCCCC1)N1CCC2(CCCN2CC2CC2)CC1 showed an INHIBITION of -19.9%. Work on C[C@@H](O)[C@H](NC(=O)c1csc2nc(-c3ccccc3F)cn12)C(N)=O yielded an INHIBITION of -41.1%. Compound CCCc1cncnc1N1CCC2(CCC(=O)N(CCCO)C2)CC1 has an INHIBITION of -6.89%. In the case of COc1ccccc1C1(C(=O)NCCN2CCCCC2)CCOCC1, the INHIBITION is reported as -35.3%. For CN1CCS(=O)(=O)[C@@H]2CCN(C(=O)c3ccccc3)CC[C@@H]21, the INHIBITION was -102%. For CSCC(=O)NC1CCN(C(C)c2ccccc2)CC1 (stereo unspecified), the INHIBITION was -27.6%. In the case of N#Cc1ccc(N2CCCC3(CCN(c4cccnc4)CC3)C2)cc1, the INHIBITION is reported as -71.3%. Cc1ccc(C(CNCc2cccc3c2OCO3)N2CCOCC2)o1 (stereo unspecified) was tested, and the INHIBITION was 65.7%. With CN1CCN(CCCNS(=O)(=O)Cc2ccccc2F)CC1 the INHIBITION was 18.6%. For CC(=O)N1CCCC(c2ccccn2)C1 (stereo unspecified), the INHIBITION was -11.9%. Work on c1ccc(OC2CCCC2)c(CNC2CCc3ncnn3C2)c1 (stereo unspecified) yielded an INHIBITION of 20.5%. CN([C@@H]1CC[C@@H](N2CCCC2)[C@@H]1O)S(=O)(=O)c1ccccc1 was tested, and the INHIBITION was 51.6%. For Cc1cc(C)n(CC2CCCN2C(=O)c2ccc3[nH]cnc3c2)n1 (stereo unspecified), the INHIBITION was -163%. N#Cc1ccc(NC2CCN(Cc3ccccn3)CC2)c(F)c1 was tested, and the INHIBITION was -118%. c1cc(-c2c[nH]nc2C2CCCCC2)nc(N2CCCCCC2)n1 gave an INHIBITION of 1.32%. Cc1ccc(CN(CCN(C)C)Cc2ncc[nH]2)s1 showed an INHIBITION of -73.3%. O=C1C(N2CC[C@@H](O)C2)CCCN1Cc1cccc(C(F)(F)F)c1 (stereo partly specified) gave an INHIBITION of -51.6%. Compound O=C(Nc1nccs1)NC1CCN(Cc2ccccc2)C1 (stereo unspecified) has an INHIBITION of -9.31%. Compound Cn1ccnc1C(NCc1csc(Br)c1)c1ccccc1 (stereo unspecified) has an INHIBITION of 28.4%. Cc1ccc(OCC(=O)Nc2ccc(S(C)(=O)=O)cc2)cc1C was tested, and the INHIBITION was -89.1%. CC(c1ccc(F)cc1F)N1CCN(CCC(=O)NC(N)=O)CC1 (stereo unspecified) showed an INHIBITION of 64%. Work on CCC1(CNCc2ncc[nH]2)CCCC1 yielded an INHIBITION of 67%. With c1csc(-c2noc(CNCCn3cccn3)n2)c1 the INHIBITION was -114%. Work on COC1CCN(CCNC(=O)NCC(C)c2cccc(C)c2)CC1 (stereo unspecified) yielded an INHIBITION of 54.5%. With Fc1ccc(CN2C[C@@H]3OCCN(CCN4CCCC4)[C@@H]3C2)cc1 the INHIBITION was -70.3%. With COc1ccccc1C(=O)N1CCOCC1c1c(C)n[nH]c1C (stereo unspecified) the INHIBITION was 57.5%.
